# Several values for one entry are separate records, joined by “and”; a condition that tells them apart may be missing. Identical values can stand only once. The whole screen tested about 1,300 compounds, of which about 20 (2%) were called active. The list is a sample of the results. Unmarked numbers belong to inactive results.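 Rule for the calls: active = inhibition above 50%, about 3 SD of the inhibition seen with non-fluorescent compounds; inactive = the rest.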
# Assay: GST-fluorescein capture on glutathione beads, confirmation, artefact control for arrestin-AP2 inhibitor project, biochemical, cherry pick 1, flow cytometry (AID 588338);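 note: fluorescein maleimide labelled GST captured on 4 micron glutathione beads; higher means more loss of bead fluorescence from quenching or blocked binding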
# Settings: GST-fluorescein binding to GSH beads, fluorescence, counter-screen; at 10 µM; hits give high values
row,Compound,inhibition
1,NS(=O)(=O)c1ccc2nc(NC(=O)C3=COCCO3)sc2c1,-9.07%
2,CC(=O)NCCNC(=O)c1cc(-c2cccc3ccccc23)nc2ccccc12,8.05%
3,CCn1c(=O)n(CC)c2cc(N3CCCC3)c(NC(=O)c3ccccc3Br)cc21,-4.23%
4,Cc1ccc(OCCCC(=O)Nc2ccc3c(c2)OCCO3)cc1,-3.79%
5,COc1cc2c(cc1NC(=O)COC(=O)/C=C/c1ccccc1)oc1ccccc12,-10.3%
6,CN(C)c1ccc(NC(=O)c2ccncc2)c2ccccc12,-4.94%
7,Cc1ccc(C2(C)NC(=O)N(CC(=O)Nc3ccccc3C(=O)N3CCCCC3)C2=O)cc1 (centres undefined),-3.63%
8,Cc1ccc(CN2C(=O)CCC2C(=O)NCCCN2CCCCC2C)cc1 (centres undefined),-11.5%
9,NC(=O)C1CCN(C(=O)CC2C(=O)NCCN2Cc2cccc(Oc3ccccc3)c2)CC1 (centres undefined),-3.68%
10,CCOC(=O)N1CCN(C(=O)CNC(=O)Cc2ccc(Cl)cc2)CC1,-12.7%
11,COc1cccc(-n2c(SCC(=O)c3c[nH]c4ccccc34)nc3ccccc3c2=O)c1,57.9% (active)
12,COc1cc2c(cc1OC)CN(C(=O)c1cc(=O)c3ccccc3o1)CC2,-0.62%
13,CN1C(=O)/C(=C/c2ccco2)SC1=Nc1cccc(C(=O)O)c1,0.38%
14,Cc1cccc(NC(=S)NC(=O)c2ccc(Br)o2)c1,-2.99%
15,O=C(NCC1(N2CCCCC2)CCCCC1)c1cccc(S(=O)(=O)Nc2ccccc2Cl)c1,-0.81%
16,COc1ccc(/C=C2\SC(=S)N(CCC(=O)Nc3ccccn3)C2=O)cc1OC,-0.03%
17,Cc1ccc(OCCCCc2c(C)n[nH]c2C)cc1,-8.59%
18,Cc1cccc(C)c1NC(=O)C(Cl)C(=O)c1ccccc1 (centres undefined),-5.59%
19,CCOc1ccc(C(=O)NC2CCN(CC(=O)NCc3cccs3)CC2)cc1,-10.1%
20,Cc1ccc(Cl)cc1-c1ccc(/C=N/n2cnnc2)o1,-2.14%
21,CC(CN1CCCCC1)OC(=O)c1ccccc1Cl (centres undefined),0.92%
22,CCC(=O)Nc1nc2ccccc2n1Cc1ccccc1C,6.47%
23,O=C(NCc1ccco1)c1ccc(CS(=O)(=O)Cc2ccc(F)cc2)o1,-8.88%
24,Brc1ccccc1C1Nc2cccc3cccc(c23)N1,1.35%
25,COC(=O)c1cc(NC(=O)c2nn(C)c(=O)c3ccccc23)cc(C(=O)OC)c1,-0.11%
26,CCC(C(=O)OC)n1cnc2c(oc3ccccc32)c1=O (centres undefined),-1.51%
27,Cc1cccc(Nc2ccccc2C(=O)NCc2ccco2)c1C,-4.39%

row,Compound,inhibition
1,Cc1ccc(S(=O)(=O)/N=C(/Nc2ccccn2)c2ccc(Cl)cc2)cc1,-4.23%
2,CN(C(=O)COC(=O)c1cc(=O)[nH]c2ccccc12)C1CCCCC1,-4.98%
3,Cn1c(=O)c([N+](=O)[O-])c(Oc2ccccc2)c2ccccc21,-0.63%
4,CC(C)c1nnc(NC(=O)CCC(=O)N2CCN(c3cccc(Cl)c3)CC2)s1,-10.6%
5,CCCc1ccc(-c2csc(NC(=O)Cc3cccs3)n2)cc1,-4.6%
6,Cc1ccc(S(=O)(=O)N2CCCCC2)cc1NC(=O)c1cccnc1,-0.2%
7,Cc1cc(C(=O)OCC(=O)c2c(N)n(C)c(=O)n(C)c2=O)c(C)o1,-2.19% and 1.72%
8,CC(NCCc1ccc(S(N)(=O)=O)cc1)C(=O)NCc1ccccc1 (centres undefined),1.19%
9,CC(Oc1ccccc1)C(=O)NN1Cc2ccccc2C1=N (centres undefined),-4.56%
10,O=C(C1CCCO1)N1CCN(S(=O)(=O)c2ccc(Br)cc2)CC1 (centres undefined),-16.4%
11,COCCNC(=O)Nc1ccc2nc(-c3ccco3)c(-c3ccco3)nc2c1,22.4%
12,COC(=O)C1CC2=C(CC(C)(C)CC2=O)N(c2ccccc2)C1=O (centres undefined),-0.09%
13,CCOc1ccc(-c2nnc(-c3ccco3)o2)cc1,-7.89%
14,O=c1[nH]c2ccccc2n2c(-c3ccccc3)nnc12,36.4%
15,Cn1c(=O)c2c(nc(N/N=C/c3cccs3)n2Cc2ccc(Br)cc2)n(C)c1=O,0.63%
16,COc1ccc(CCNc2ncnc3c2nnn3Cc2ccccc2)cc1,4.82%
17,Cc1ccc(S(=O)(=O)N2CCN(C(=O)c3ccccc3-c3nc4ccccc4s3)CC2)c(C)c1,-4.41%
18,Cc1ccc(CNC(=O)C2CC(=O)N(C3CCCCCCC3)C2)cc1 (centres undefined),-4.09%
19,CC(C)(C)c1ccc(C(=O)NCCn2c(N)c(C#N)c3nc4ccccc4nc32)cc1,1.49%
20,CC(C)C[C@H](NC(=O)N1CCn2c1nc1ccccc12)C(=O)NC1CC1,-5.48%
21,Cc1cc(C(=O)Nc2ccc(C)c(S(=O)(=O)N3CCOCC3)c2)c2ccccc2n1,3.01%
22,CC(NC(=O)c1cc2cc(Cl)ccc2oc1=N)c1ccccc1 (centres undefined),-2.36%
23,C/C(=N\Nc1ccc([N+](=O)[O-])cc1)c1ccc(-n2nncc2C(C)(C)C)cc1,2.54%
24,Cc1ccc(C)c(NC(=S)NNC(=S)Nc2ccc(C(C)C)cc2)c1,0.62%
25,Cc1cc(C)cc(Oc2nc3c(C)cccn3c(=O)c2/C=C(\C#N)C(=O)NC2CCS(=O)(=O)C2)c1 (centres undefined),-0.21%
26,Cc1ccc(Nc2ccc(C(N)=O)cc2[N+](=O)[O-])cc1,-6.5%
27,O=C(c1ccc(S(=O)(=O)NCc2ccco2)cc1)N1CCN(c2ccccc2)CC1,8.86%
